ChEMBL document CHEMBL1961873, “Compounds: GSK PKIS; Assays: Nanosyn kinase panel” (2012)

Legend:
[1] = target: Fibroblast growth factor receptor 4 (Homo sapiens) (UniProt P22455); conditions: at 1 µM;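 note: reported figure is the averaged percent inhibition of FGFR4, from the GSK PKIS kinase screening panel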
[2] = target: Tyrosine-protein kinase Fgr (Homo sapiens) (UniProt P09769); conditions: at 0.1 µM
[3] = target: Tyrosine-protein kinase Fgr (Homo sapiens) (UniProt P09769); conditions: at 1 µM
[4] = target: Vascular endothelial growth factor receptor 1 (Homo sapiens) (UniProt P17948); conditions: at 0.1 µM
Chain of Vascular endothelial growth factor receptor 1 (Homo sapiens) (P17948 whole entry): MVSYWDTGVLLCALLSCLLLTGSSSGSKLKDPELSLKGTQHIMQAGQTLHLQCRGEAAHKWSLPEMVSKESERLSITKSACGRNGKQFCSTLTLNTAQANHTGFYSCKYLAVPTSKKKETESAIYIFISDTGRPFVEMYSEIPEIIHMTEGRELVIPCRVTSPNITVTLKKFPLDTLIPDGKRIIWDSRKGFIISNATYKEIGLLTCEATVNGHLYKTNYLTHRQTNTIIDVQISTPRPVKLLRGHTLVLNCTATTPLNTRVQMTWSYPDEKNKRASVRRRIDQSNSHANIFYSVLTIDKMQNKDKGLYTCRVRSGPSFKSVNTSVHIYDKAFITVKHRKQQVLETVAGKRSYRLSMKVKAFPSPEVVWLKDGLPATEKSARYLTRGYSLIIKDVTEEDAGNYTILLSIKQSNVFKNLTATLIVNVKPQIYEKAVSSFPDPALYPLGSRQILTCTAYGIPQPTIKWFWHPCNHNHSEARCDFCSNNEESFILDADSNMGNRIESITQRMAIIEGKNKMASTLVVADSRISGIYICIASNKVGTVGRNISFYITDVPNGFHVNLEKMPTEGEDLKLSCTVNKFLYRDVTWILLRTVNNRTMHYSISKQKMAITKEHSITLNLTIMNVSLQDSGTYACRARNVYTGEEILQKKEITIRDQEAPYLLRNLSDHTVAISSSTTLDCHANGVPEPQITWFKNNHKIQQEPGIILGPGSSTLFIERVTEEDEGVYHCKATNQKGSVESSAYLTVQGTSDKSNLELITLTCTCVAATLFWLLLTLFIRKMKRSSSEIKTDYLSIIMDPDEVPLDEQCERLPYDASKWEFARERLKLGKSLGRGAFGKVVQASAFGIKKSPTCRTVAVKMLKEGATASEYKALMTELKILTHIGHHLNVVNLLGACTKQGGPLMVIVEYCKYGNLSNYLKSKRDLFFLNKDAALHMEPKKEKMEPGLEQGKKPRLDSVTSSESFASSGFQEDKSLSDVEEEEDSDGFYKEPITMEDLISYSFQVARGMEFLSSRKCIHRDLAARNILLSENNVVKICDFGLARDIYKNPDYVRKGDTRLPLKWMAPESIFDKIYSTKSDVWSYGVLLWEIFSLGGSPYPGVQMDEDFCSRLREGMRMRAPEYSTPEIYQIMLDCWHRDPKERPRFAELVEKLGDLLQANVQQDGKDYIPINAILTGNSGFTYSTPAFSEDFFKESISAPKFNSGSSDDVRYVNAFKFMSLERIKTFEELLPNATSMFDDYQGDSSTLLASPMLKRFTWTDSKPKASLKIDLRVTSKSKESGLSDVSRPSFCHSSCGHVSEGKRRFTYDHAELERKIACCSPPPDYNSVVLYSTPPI

[5] = target: Vascular endothelial growth factor receptor 1 (Homo sapiens) (UniProt P17948); conditions: at 1 µM
[6] = target: Receptor-type tyrosine-protein kinase FLT3 (Homo sapiens) (UniProt P36888); conditions: at 0.1 µM
[7] = target: Receptor-type tyrosine-protein kinase FLT3 (Homo sapiens) (UniProt P36888); conditions: at 1 µM
[8] = system: T1, Receptor-type tyrosine-protein kinase FLT3 (Homo sapiens), P36888 [D835Y]; conditions: at 0.1 µM
T1 sequence (whole entry): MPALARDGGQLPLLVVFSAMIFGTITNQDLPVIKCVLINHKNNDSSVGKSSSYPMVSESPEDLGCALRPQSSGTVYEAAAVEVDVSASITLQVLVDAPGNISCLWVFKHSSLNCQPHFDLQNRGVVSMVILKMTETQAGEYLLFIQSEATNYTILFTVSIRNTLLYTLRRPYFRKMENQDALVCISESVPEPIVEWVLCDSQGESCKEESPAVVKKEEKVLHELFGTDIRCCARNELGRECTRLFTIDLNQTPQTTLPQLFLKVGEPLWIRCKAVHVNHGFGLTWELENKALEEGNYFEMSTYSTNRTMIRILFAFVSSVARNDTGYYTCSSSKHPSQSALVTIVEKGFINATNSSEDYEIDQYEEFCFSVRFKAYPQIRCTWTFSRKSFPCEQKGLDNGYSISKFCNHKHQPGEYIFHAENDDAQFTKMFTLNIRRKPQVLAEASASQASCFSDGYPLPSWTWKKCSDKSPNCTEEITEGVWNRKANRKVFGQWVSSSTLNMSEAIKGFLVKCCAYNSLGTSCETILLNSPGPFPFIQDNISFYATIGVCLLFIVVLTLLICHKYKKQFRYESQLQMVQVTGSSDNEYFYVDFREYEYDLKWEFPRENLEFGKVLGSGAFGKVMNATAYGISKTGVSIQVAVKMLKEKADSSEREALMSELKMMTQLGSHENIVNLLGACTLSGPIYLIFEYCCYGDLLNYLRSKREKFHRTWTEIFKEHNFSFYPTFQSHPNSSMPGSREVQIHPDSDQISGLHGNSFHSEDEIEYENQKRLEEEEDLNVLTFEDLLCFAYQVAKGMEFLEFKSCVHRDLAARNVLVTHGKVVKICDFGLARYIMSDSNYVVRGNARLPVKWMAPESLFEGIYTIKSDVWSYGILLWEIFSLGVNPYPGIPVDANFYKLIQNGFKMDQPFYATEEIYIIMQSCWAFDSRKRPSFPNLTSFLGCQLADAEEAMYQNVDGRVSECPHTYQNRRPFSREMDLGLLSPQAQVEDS

[9] = target: Non-receptor tyrosine-protein kinase TYK2 (Homo sapiens) (UniProt P29597); conditions: at 1 µM;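 note: values are mean percent inhibition of TYK2 kinase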
Chain of Non-receptor tyrosine-protein kinase TYK2 (Homo sapiens) (P29597 whole entry): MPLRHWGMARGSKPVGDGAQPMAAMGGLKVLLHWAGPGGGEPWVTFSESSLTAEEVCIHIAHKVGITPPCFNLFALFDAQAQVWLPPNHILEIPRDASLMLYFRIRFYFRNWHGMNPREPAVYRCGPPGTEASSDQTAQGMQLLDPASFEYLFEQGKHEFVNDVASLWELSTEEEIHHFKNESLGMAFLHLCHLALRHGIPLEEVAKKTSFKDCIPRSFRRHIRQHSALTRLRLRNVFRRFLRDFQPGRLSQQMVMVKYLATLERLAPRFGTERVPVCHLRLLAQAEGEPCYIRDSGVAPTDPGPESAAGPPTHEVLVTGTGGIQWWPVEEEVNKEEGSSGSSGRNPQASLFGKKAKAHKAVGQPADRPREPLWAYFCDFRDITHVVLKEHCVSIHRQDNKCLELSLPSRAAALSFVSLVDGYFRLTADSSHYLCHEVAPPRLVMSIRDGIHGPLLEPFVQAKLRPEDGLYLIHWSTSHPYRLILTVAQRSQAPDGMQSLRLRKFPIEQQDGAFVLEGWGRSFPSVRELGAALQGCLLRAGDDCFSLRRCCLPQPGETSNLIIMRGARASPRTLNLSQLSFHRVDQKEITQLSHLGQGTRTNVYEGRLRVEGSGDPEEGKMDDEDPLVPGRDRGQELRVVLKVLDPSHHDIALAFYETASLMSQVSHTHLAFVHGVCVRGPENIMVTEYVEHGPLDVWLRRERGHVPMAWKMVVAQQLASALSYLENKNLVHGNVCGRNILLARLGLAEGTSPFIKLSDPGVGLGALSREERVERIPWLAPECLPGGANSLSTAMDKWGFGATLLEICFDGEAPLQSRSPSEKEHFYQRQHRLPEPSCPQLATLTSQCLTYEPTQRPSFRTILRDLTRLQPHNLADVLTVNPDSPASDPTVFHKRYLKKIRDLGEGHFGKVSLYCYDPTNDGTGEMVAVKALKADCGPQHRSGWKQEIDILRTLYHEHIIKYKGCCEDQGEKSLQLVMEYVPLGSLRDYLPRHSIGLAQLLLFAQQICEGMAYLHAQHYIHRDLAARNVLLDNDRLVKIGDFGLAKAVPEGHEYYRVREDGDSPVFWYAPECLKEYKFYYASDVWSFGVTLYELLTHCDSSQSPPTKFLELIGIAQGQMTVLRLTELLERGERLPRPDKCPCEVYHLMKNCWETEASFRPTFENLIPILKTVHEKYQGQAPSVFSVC

[10] = target: T2, Tyrosine-protein kinase receptor TYRO3 (Homo sapiens) (UniProt Q06418); conditions: at 0.1 µM
T2 sequence (whole entry): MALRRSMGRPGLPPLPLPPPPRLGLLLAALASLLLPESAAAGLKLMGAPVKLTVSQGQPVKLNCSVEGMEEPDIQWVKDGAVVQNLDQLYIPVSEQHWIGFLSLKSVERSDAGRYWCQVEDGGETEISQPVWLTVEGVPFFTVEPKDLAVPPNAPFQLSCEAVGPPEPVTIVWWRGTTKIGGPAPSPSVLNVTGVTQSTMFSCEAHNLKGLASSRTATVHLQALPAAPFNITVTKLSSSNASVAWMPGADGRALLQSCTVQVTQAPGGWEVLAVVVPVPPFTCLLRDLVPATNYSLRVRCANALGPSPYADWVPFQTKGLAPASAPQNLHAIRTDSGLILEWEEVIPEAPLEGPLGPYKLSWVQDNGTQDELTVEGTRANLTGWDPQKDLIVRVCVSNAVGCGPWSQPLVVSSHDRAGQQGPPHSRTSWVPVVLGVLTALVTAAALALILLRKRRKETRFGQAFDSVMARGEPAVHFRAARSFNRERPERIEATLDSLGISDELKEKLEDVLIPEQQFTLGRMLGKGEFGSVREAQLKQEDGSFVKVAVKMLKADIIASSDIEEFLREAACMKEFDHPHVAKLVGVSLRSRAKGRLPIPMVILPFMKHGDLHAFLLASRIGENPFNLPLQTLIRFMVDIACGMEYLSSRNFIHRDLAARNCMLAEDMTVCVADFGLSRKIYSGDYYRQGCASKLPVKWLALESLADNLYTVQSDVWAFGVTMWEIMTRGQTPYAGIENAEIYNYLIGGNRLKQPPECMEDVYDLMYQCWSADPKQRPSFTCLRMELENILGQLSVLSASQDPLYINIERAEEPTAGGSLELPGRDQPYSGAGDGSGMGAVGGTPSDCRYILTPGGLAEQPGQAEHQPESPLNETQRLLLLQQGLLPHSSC

[11] = target: T2, Tyrosine-protein kinase receptor TYRO3 (Homo sapiens); conditions: at 1 µM
[12] = target: Tyrosine-protein kinase Yes (Homo sapiens) (UniProt P07947); conditions: at 0.1 µM
Chain of Tyrosine-protein kinase Yes (Homo sapiens) (P07947 2-543 limits assumed): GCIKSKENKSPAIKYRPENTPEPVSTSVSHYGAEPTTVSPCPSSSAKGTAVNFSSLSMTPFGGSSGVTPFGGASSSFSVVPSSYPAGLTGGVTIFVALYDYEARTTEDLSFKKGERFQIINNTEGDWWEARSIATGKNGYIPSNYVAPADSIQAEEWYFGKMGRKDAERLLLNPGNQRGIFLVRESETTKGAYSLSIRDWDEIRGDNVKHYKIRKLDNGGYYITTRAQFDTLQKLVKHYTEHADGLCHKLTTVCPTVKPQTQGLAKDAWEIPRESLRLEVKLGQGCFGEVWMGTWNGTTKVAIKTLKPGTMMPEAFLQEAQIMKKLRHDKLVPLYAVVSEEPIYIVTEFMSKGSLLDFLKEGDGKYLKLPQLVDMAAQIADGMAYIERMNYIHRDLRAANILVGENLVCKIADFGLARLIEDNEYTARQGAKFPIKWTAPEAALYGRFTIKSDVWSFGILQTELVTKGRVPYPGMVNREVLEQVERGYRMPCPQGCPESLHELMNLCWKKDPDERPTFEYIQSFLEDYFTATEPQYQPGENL

[13] = target: Tyrosine-protein kinase Yes (Homo sapiens) (UniProt P07947); conditions: at 1 µM
[14] = target: T3, Tyrosine-protein kinase ZAP-70 (Homo sapiens) (UniProt P43403); conditions: at 0.1 µM
T3 sequence (whole entry): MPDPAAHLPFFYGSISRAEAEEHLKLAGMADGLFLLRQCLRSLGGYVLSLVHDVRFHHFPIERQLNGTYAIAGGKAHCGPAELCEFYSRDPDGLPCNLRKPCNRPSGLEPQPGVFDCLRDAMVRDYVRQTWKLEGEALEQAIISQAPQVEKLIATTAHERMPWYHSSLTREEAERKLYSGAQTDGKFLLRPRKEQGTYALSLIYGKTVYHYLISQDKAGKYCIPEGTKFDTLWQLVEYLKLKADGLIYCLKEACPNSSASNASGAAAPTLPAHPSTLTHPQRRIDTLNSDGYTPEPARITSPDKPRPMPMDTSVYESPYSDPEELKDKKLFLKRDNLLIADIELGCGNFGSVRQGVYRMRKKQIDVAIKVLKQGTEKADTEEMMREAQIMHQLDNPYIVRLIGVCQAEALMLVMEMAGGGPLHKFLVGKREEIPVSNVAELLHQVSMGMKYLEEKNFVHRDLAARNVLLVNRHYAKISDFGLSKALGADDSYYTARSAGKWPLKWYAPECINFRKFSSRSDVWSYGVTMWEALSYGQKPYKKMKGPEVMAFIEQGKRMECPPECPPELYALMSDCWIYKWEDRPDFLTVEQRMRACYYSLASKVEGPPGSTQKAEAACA

[15] = target: T3, Tyrosine-protein kinase ZAP-70 (Homo sapiens); conditions: at 1 µM
[16] = target: Serine/threonine-protein kinase B-raf (Homo sapiens) (UniProt P15056); conditions: at 0.1 µM
Chain of Serine/threonine-protein kinase B-raf (Homo sapiens) (P15056 whole entry): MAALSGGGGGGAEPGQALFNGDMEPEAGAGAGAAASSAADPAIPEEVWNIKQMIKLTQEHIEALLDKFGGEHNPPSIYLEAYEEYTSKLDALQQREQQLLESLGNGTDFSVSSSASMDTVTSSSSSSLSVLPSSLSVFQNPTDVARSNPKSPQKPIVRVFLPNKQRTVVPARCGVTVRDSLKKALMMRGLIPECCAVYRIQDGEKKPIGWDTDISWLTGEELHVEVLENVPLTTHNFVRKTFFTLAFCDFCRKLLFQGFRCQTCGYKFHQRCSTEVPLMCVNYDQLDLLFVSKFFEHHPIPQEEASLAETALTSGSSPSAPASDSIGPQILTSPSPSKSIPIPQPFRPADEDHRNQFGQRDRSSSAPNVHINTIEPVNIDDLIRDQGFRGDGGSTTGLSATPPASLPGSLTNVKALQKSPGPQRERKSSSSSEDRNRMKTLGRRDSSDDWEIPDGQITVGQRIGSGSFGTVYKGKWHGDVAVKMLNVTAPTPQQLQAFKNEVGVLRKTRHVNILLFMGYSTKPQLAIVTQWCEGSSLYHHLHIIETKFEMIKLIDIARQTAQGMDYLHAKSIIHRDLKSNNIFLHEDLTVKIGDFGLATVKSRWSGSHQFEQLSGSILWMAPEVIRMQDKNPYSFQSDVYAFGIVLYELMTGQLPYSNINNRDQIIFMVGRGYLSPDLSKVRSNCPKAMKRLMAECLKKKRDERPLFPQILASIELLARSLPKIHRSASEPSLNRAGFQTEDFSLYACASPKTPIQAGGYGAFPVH

[17] = target: Serine/threonine-protein kinase B-raf (Homo sapiens) (UniProt P15056); conditions: at 1 µM
[18] = system: Serine/threonine-protein kinase B-raf (Homo sapiens), P15056 [V600E]; conditions: at 0.1 µM
Chain of Serine/threonine-protein kinase B-raf (Homo sapiens), P15056 [V600E] (P15056 whole entry V600E): as the sequence (P15056 whole entry) above, with V600E counted along it

[19] = system: Serine/threonine-protein kinase B-raf (Homo sapiens), P15056 [V600E]; conditions: at 1 µM
[20] = target: RAF proto-oncogene serine/threonine-protein kinase (Homo sapiens) (UniProt P04049); conditions: at 0.1 µM;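 note: values are mean CRAF kinase inhibition from profiling of the GSK Published Kinase Inhibitor Set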
Chain of RAF proto-oncogene serine/threonine-protein kinase (Homo sapiens) (P04049 whole entry): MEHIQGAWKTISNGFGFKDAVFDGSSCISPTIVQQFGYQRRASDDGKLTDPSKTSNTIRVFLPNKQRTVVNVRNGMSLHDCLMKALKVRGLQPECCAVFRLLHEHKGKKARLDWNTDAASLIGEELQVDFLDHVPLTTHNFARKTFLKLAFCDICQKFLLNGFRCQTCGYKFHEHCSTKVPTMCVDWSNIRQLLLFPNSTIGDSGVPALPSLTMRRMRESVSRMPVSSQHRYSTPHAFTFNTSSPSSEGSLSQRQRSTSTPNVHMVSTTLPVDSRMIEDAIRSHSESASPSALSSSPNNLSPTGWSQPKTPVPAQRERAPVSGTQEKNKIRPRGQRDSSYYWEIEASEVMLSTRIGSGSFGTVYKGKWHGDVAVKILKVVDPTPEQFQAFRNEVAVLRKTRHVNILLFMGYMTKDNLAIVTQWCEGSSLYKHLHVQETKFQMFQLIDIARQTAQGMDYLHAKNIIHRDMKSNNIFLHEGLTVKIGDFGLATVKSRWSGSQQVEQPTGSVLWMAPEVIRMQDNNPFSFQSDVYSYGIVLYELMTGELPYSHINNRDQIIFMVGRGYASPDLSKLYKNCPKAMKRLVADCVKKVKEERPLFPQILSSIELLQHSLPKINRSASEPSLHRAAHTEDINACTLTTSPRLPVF

Chain of Tyrosine-protein kinase Fgr (Homo sapiens) (P09769 2-529 limits assumed): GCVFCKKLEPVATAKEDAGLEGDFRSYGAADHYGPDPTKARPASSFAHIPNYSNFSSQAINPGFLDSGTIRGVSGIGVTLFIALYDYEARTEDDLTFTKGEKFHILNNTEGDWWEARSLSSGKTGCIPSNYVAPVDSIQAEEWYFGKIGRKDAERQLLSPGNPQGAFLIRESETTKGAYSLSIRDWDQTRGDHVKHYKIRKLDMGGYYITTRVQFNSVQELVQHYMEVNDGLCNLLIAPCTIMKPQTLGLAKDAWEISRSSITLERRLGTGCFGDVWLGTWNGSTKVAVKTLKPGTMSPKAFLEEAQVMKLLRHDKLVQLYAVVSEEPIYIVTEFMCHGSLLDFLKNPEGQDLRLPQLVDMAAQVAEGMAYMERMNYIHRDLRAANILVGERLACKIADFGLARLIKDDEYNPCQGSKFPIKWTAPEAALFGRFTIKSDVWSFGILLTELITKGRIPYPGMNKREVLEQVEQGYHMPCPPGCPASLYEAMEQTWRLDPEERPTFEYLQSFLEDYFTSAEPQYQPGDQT

## Fc1ccc(-c2cc(-c3c[nH]nc3-c3ccccn3)ccn2)cc1
[1]
  inhibition: -0.52%
[2]
  inhibition: 5.85%
[3]
  inhibition: 3.11%
[4]
  inhibition: 1.1%
[5]
  inhibition: 1.96%
[6]
  inhibition: 2.44%
[7]
  inhibition: 2.5%
[8]
  inhibition: -6.21%
[9]
  inhibition: -4.52%
[10]
  inhibition: 3.67%
[11]
  inhibition: 5.06%
[12]
  inhibition: 5.64%
[13]
  inhibition: 9.04%
[14]
  inhibition: 2.71%
[15]
  inhibition: 2.35%
[16]
  inhibition: 6.7%
[17]
  inhibition: 8.05%
[18]
  inhibition: 9.04%
[19]
  inhibition: 6.61%
[20]
  inhibition: 0.68%

## CCN(CC)S(=O)(=O)c1ccc(OC)c(Nc2ncc(-c3ccccc3)o2)c1
[1]
  inhibition: 3.57%
[2]
  inhibition: 10.4%
[3]
  inhibition: 38.8%
[4]
  inhibition: 7.45%
[5]
  inhibition: 30.6%
[6]
  inhibition: 10.2%
[7]
  inhibition: 53.4%
[8]
  inhibition: 17.9%
[9]
  inhibition: 0.12%
[10]
  inhibition: 8.1%
[11]
  inhibition: 45.8%
[12]
  inhibition: 24.2%
[13]
  inhibition: 58.6%
[14]
  inhibition: 2.08%
[15]
  inhibition: -0.02%
[16]
  inhibition: 0.42%
[17]
  inhibition: 0.29%
[18]
  inhibition: -0.35%
[19]
  inhibition: 0.01%
[20]
  inhibition: 0.35%

## CCn1cc(-c2ccnc3[nH]ccc23)c(-c2cccc(NC(=O)Nc3ccc(OCc4ccccc4)cc3)c2)n1
[1]
  inhibition: 3.27%
[2]
  inhibition: 7.42%
[3]
  inhibition: 34.1%
[4]
  inhibition: -3.05%
[5]
  inhibition: 2.9%
[6]
  inhibition: -1.9%
[7]
  inhibition: -2.19%
[8]
  inhibition: -9.12%
[9]
  inhibition: 0.52%
[10]
  inhibition: 0.03%
[11]
  inhibition: 1.53%
[12]
  inhibition: 1.1%
[13]
  inhibition: 24.8%
[14]
  inhibition: -0.61%
[15]
  inhibition: 2.51%
[20]
  inhibition: 4.65%

## CCCN1CCC(c2ccc(Nc3nc(Nc4cc(F)ccc4C(N)=O)c4cc[nH]c4n3)c(OC)c2)CC1
[1]
  inhibition: 12.4%
[2]
  inhibition: 6.28%
[3]
  inhibition: 7.49%
[4]
  inhibition: 0.21%
[5]
  inhibition: 0.37%
[6]
  inhibition: 4.46%
[7]
  inhibition: 20.3%
[8]
  inhibition: 6.01%
[9]
  inhibition: -2.78%
[10]
  inhibition: 3.47%
[11]
  inhibition: 18.4%
[12]
  inhibition: 5.76%
[13]
  inhibition: 19.3%
[15]
  inhibition: 29.3%
[16]
  inhibition: 9.61%
[17]
  inhibition: 37.6%
[18]
  inhibition: 10.1%
[19]
  inhibition: 37.4%
[20]
  inhibition: 7.25%

## Nc1ncc(-c2cccc(S(N)(=O)=O)c2)c2scc(-c3ccc(F)c(Cl)c3)c12
[1]
  inhibition: 5.88%
[2]
  inhibition: 10.9%
[3]
  inhibition: 45.8%
[4]
  inhibition: 4.56%
[5]
  inhibition: 14.9%
[6]
  inhibition: 1.34%
[7]
  inhibition: 5.98%
[8]
  inhibition: -3.2%
[9]
  inhibition: -2.5%
[10]
  inhibition: 4.05%
[11]
  inhibition: 25.1%
[12]
  inhibition: 11.5%
[13]
  inhibition: 56.4%
[14]
  inhibition: 1.28%
[15]
  inhibition: 2.18%
[16]
  inhibition: 6.39%
[17]
  inhibition: 15.3%
[18]
  inhibition: 5.84%
[19]
  inhibition: 10.1%
[20]
  inhibition: -0.36%

## Nc1nc(-c2ccc(F)cc2)c(-c2ccc3ncccc3n2)s1
[1]
  inhibition: 3.47%
[2]
  inhibition: 6.43%
[3]
  inhibition: 14.1%
[4]
  inhibition: -0.09%
[5]
  inhibition: 6.56%
[6]
  inhibition: 3.5%
[7]
  inhibition: 3.75%
[8]
  inhibition: 1.18%
[9]
  inhibition: -1.99%
[10]
  inhibition: 3.01%
[11]
  inhibition: 2.87%
[12]
  inhibition: 6.52%
[13]
  inhibition: 37.8%
[14]
  inhibition: 1.91%
[15]
  inhibition: 1.99%
[16]
  inhibition: 6.57%
[17]
  inhibition: 7.72%
[18]
  inhibition: 6.41%
[19]
  inhibition: 7.92%
[20]
  inhibition: 0.53%

## CCn1c(-c2nonc2N)nc2c(C#CC(C)(C)O)ncc(OC3CCNCC3)c21
[1]
  inhibition: -1.22%
[2]
  inhibition: 1.43%
[3]
  inhibition: 4.57%
[4]
  inhibition: 5.67%
[5]
  inhibition: 16.4%
[6]
  inhibition: 3.32%
[7]
  inhibition: 3.82%
[8]
  inhibition: 1.56%
[9]
  inhibition: -1.36%
[10]
  inhibition: 2.05%
[11]
  inhibition: 2.44%
[12]
  inhibition: 1.38%
[13]
  inhibition: 5.89%
[14]
  inhibition: 0.49%
[15]
  inhibition: 1.77%
[16]
  inhibition: 3.57%
[17]
  inhibition: 6.35%
[18]
  inhibition: 4.12%
[19]
  inhibition: 3.02%
[20]
  inhibition: 8.75%
